Rows were chosen to be rich in hits. Some 12% of all compounds tested hit in one or more screens of this group.
JMJD2A Tudor: qHTS Assay for Inhibitors of JMJD2A-Tudor Domain | hit rate 4.4% among 390,000 | AlphaScreen JMJD2A-Tudor / H3K4me3 peptide binding | Potency, µM (doses to about 114 µM), without a hit: at the top dose activity change, negative = inhibition, actives largely listed as inhibitors; note: % is set by controls: 0 for no effect and ±100 for the full control effect; nearly all actives have a fitted effect of over 50% in size
Target sequence (O75164 whole entry, looked up, the tested form may be a part): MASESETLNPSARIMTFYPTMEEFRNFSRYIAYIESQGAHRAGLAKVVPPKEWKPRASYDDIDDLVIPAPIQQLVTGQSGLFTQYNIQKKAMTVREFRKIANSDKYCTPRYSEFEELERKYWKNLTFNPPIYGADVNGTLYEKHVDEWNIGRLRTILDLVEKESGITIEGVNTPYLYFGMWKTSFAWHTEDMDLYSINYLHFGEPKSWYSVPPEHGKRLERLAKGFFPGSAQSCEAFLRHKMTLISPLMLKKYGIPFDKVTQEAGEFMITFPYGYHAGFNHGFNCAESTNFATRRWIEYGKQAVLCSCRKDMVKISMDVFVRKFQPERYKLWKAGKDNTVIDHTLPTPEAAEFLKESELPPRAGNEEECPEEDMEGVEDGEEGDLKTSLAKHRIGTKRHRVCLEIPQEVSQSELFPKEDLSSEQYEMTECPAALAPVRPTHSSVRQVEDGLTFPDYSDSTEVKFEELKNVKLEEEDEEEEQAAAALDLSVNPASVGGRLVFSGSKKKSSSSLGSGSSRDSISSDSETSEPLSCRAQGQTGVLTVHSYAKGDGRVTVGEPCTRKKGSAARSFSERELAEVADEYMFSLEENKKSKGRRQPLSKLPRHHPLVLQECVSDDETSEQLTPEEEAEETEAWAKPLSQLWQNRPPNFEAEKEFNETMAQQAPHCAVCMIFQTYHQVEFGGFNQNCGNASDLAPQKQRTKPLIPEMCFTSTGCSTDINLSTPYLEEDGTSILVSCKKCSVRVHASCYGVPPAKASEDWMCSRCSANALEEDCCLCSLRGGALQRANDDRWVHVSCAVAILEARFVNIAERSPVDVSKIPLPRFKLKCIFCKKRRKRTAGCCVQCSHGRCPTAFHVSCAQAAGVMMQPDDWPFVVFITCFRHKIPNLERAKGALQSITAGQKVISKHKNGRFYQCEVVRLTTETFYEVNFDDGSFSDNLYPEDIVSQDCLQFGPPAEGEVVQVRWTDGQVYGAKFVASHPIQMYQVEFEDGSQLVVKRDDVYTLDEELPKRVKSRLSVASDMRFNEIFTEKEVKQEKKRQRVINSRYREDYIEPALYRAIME
G9a inh: qHTS Assay for Inhibitors of Histone Lysine Methyltransferase G9a. hit rate 8.8% among 350,000. Potency, µM (doses to about 102 µM), for inactives: at the highest dose activity, negative = inhibition, most hits filed as inhibitors. G9a H3K9 monomethylation, AlphaScreen, 2 h; note: % is set by controls: 0 for no effect and ±100 for the full control effect; nearly all actives have a fitted effect of over 75% in size
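G9a (20 nM) preincubated 15 min RT with compounds, then 500 nM biotinylated H3K9 peptide and 20 uM SAM added; 2 h RT reaction. Monomethyl-H3K9 product detected by AlphaScreen with anti-H3K9me1 antibody, streptavidin donor and anti-rabbit IgG acceptor beads.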
L3MBTL1 block: qHTS Assay for the Inhibitors of L3MBTL1 | AID 485360, 2010 | hit rate 0.66% among 230,000 | Potency, µM (titrated, usually from 57.1 µM), for inactives: top-dose activity, negative = inhibition, hits mostly inhibitors | AlphaScreen L3MBTL1–H3K9me1 peptide binding | Lethal(3)malignant brain tumor-like protein 1 (Homo sapiens), Q9Y468; note: % is set by controls: 0 for no effect and ±100 for the full control effect; nearly all actives have a fitted effect of over 60% in size
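AlphaScreen assay: L3MBTL1 (50 nM final) was preincubated 30 min at room temperature with biotinylated H3(1-15)K9me1 peptide (75 nM final), then 30 min with library compounds; streptavidin donor and nickel chelate acceptor beads (10 ug/mL final) added, 30 min dark.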
BAZ2B inh: qHTS Assay for Inhibitors of BAZ2B; Bromodomain adjacent to zinc finger domain protein 2B (Homo sapiens), Q9UIF8; AlphaScreen BAZ2B-H3K14Ac peptide displacement; Potency, µM (highest dose often 114 µM), without a hit: top-dose activity change, negative = inhibition, most hits filed as inhibitors; hit rate 4.4% among 360,000; note: % is set by controls: 0 for no effect and ±100 for the full control effect; nearly all actives have a fitted effect of over 60% in size
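BAZ2B (50 nM) with biotin-H3(5-23)K14Ac peptide (50 nM) in PBS pH 7.4, 0.01% Tween-20, preformed 30 min, then compound 30 min at room temperature; top concentration 110uM. AlphaScreen streptavidin donor/nickel chelate acceptor beads (10 ug/mL final), 20 min dark, signal read.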
Sfp PPTase inh: qHTS Assay for Inhibitors of Bacillus subtilis Sfp phosphopantetheinyl transferase (PPTase). Biochemical Sfp PPTase activity, qHTS. Potency, µM, for the others: largest response in the series, negative = inhibition, actives largely listed as inhibitors. hit rate 3.5% among 310,000;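 note: the enzyme is Sfp with the accession as filed and its product quenches rhodamine fluorescence; 0% = enzyme reaction without inhibitor and -100% = no enzyme wells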
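Fluorescence-quenching assay: 15 nM Sfp-PPTase preincubated 15 min at room temperature with compound, then 5 uM rhodamine-CoA and 12.5 uM BHQ-2-labelled YbbR peptide added. Fluorescence (ex 525/em 598 nm) read at start and after 30 min; difference gives rate.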
HP1b binding inh: HTS for Inhibitors of HP1-beta Chromodomain Interactions with Methylated Histone Tails | Chromobox protein homolog 1 (Homo sapiens), P83916 | AlphaScreen HP1-beta / biotin-H3K9me3 peptide binding | Potency, µM (highest dose often 114 µM), for the others: at the top dose activity change, negative = inhibition, usual class: inhibitors | hit rate 0.56% among 390,000 | AID 540317, 2011; note: nearly all actives have a fitted effect of over 70% in size
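AlphaScreen: HP1-beta (50 nM) preformed 30 min with biotin-H3(1-18)K9me3 peptide (50 nM) in PBS pH 7.4, 0.01% Tween-20. Compound added for 30 min at RT, then streptavidin donor/nickel chelate acceptor beads (10 ug/mL) for 30 min.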
The depositor's hits bear a star; ? = inconclusive; . = not tested or not shown; [ ] = dose if it differs, or a comment. Calls come from the whole dose curve; as a rule, active = well fitted curve in the direction sought with a large enough effect; inconclusive = small, poorly fitted or top-dose-only effect, or another doubt; inactive = no such curve, though single readings can be large; an effect the other way counts as inactive or inconclusive. Potency is the fitted concentration of half-maximal effect.

SMILES | JMJD2A Tudor | G9a inh | L3MBTL1 block | BAZ2B inh | Sfp PPTase inh | HP1b binding inh
COc1cccc(Oc2ccc(OC)cc2C(=O)O)c1 | 25µM* | . | 6% | -34% | 2% | 6%
Cc1ccc(S(=O)(=O)Nc2nc3n(n2)C(c2ccc(Cl)cc2)C=C(c2ccccc2)N3)cc1 (stereo not drawn) | -5% | -36%[59 µM] | . | -30% | . | 38%
O[C@H]1[C@H]2c3cc4c(cc3CN3CCC(=C[C@@H]1O)[C@H]23)OCO4 | . | ? | . | . | 4% | .
O=C(CSc1nnc(-c2cnccn2)n1Cc1ccco1)c1ccc(Cl)cc1 | -28% | ? | -7% | -32% | -76% | 21%
CCOCCCNC(=O)C(c1ccccc1)N(Cc1cccs1)C(=O)c1ccc(NC(C)=O)cc1 (stereo not drawn) | 3% | 7%[59 µM] | . | 5% | . | 8%
CCCNC(=S)N1CCN(CC)CC1 | 1.8µM* | 10µM* | -8% | 50µM* | -25% | -53%
CCOC(=O)N/N=C/c1cc(C)n(-c2ccccc2)c1C | -31% | ? | -9% | -29% | 9% | 5%
O=C(NC1CCCc2ccccc21)c1cccnc1 (stereo not drawn) | -13% | 8% | 1% | -5% | 9% | 30%
CN(C)c1ccc(/C=N/OC(=O)Nc2ccccc2)cc1 | -34% | -12% | . | 71µM* | 1% | -6%
O=C(COC(=O)/C=C/c1ccccc1)Nc1cccnc1Cl | 1% | 50µM* | -8% | 8% | . | 21%
CC(=O)c1cccc(NC(=O)CSc2nc(=O)n(Cc3ccco3)c3c2CCC3)c1 | -25% | -8%[59 µM] | . | ? | . | -8%
CCOC(=O)c1c(C)[nH]c(C)c1S(=O)(=O)N1CCCC(C(=O)NCc2cccc(OC)c2)C1 (stereo not drawn) | -9% | -30%[59 µM] | . | -8% | . | 18%
Cc1cccc(C)c1NC(=O)c1ccc2nc(CCc3ccccc3)oc2c1 | -13% | 1%[59 µM] | . | -2% | . | 12%[57 µM]
Cn1cnc2c(=O)oc3ccc(S(=O)(=O)N4CCN(c5ccccc5F)CC4)cc3c21 | -8% | -16%[59 µM] | . | -33% | . | 11%
COc1cc(F)c(S(=O)(=O)N2CCN(S(=O)(=O)c3ccc(NC(C)=O)cc3)CC2)c(F)c1 | -19% | . | . | . | . | .
N#CCC(=O)NNC(=S)NC(=O)C(c1ccccc1)c1ccccc1 | -14% | -5% | 1% | -7% | 6% | 38%
CC(C)C[C@@H](CNCC(=O)[C@H](CC(C)C)NC(=O)c1[nH]cnc1C(=O)N[C@@H](C)CN)NC(=O)c1nc[nH]c1C(=O)N[C@@H](CC(C)C)C(=O)O | 56µM* | . | . | . | . | 41%
COc1ccc(OC)c(N=c2ssnc2Cl)c1 | ? | 1.1µM* | -7% | 25µM* | 8.9µM* | ?
Cc1nonc1NC(=O)CSc1ccc(-c2ccccc2)nn1 | -5% | 9% | -5% | -2% | -21% | 35%
O=C(CNc1ccc2ccccc2c1)N/N=C/C=C/c1cccc([N+](=O)[O-])c1 | ? | 3.2µM* | -12% | 89µM* | -12% | 16%
CCCCn1nnc(NC(=S)NC(=O)c2cccs2)n1 | ? | 10µM* | 15% | -3% | ? | -27%
CCOC(=O)C1=C(C)N(CCCC(=O)O)C(=O)NC1c1ccccc1Cl (stereo not drawn) | -12% | . | . | . | . | 18%
CCC(=O)C1=C(c2ccc(OC)c(OC)c2)N(C(=O)CC)n2c(CC)nnc2S1 | -12% | 17%[59 µM] | . | -23% | . | 38%
COc1ccc(CN2CCNC(=O)C2CC(=O)NCc2cnn(C)c2)cc1OC (stereo not drawn) | -16% | 50µM* | 7% | -1% | 9% | 84%
COc1ccc(CNCc2cn(-c3cccc(F)c3)nc2-c2ccc(C)o2)cc1 | ? | 45µM* | -1% | ? | ? | -8%
SMILES | JMJD2A Tudor | G9a inh | L3MBTL1 block | BAZ2B inh | Sfp PPTase inh | HP1b binding inh
COc1ccc(CC(=O)Nc2ccc(S(=O)(=O)NCC3CCCO3)cc2)cc1 (stereo not drawn) | -13% | 10µM* | 12% | 7% | ? | -7%
CN1CCCCCC1=Nc1ccccc1C#N | 1.8µM* | ? | 3% | 45µM* | -23% | 13µM*
COc1ccc2[nH]c(C(=O)N3CCCN(Cc4ccc(F)cc4)CC3)cc2c1 | ? | 50µM* | -20% | -32% | 21% | -29%
O=C(O)CCN1/C(=C/C=Nc2ccccc2)Oc2ccccc21 | 56µM* | ? | 0% | . | -14% | 28%
CCC1=NN(C(=O)c2cccc(Br)c2)C(O)(c2ccc(Br)cc2)C1 (stereo not drawn) | ? | 26%[59 µM] | 28µM* | 40µM* | -9% | 2%
OCC1(Cc2ccccc2)CCN(Cc2ccc(-c3ccco3)cc2)CC1 | -35% | ? | ? | -35% | ? | -20%
O=C1/C(=C/c2ccccc2)SC(=S)N1C1CCS(=O)(=O)C1 (stereo not drawn) | 6% | ? | 6% | -18% | -22% | 11%
COCCNS(=O)(=O)c1ccc2c(c1)n(C)c(=O)n2C | -9% | 4.5µM* | . | -10% | 6% | 13%
CCCN1CCC(=NNC(=O)c2ccc(Br)o2)CC1 | -23% | -6% | -4% | -2%[57.1 µM] | 22% | 22%
COc1ccc(C(=O)c2cn(CC(=O)Nc3ccc4c(c3)OCCO4)c3ccc(OC)cc3c2=O)cc1 | ? | ? | . | -38% | . | 10%
COc1ccc2[nH]c(=O)c(CNc3ccccc3)cc2c1 | -28% | 35µM* | -5% | 0% | 50µM* | 14%
CC(NC(=O)/C(C#N)=C/c1ccco1)c1ccccc1 (stereo not drawn) | -11% | 1% | . | 1% | 50µM* | 15%
